Screening results as filed in PubChem BioAssay.
Hits are enriched below; roughly 1.9% of the tested compounds scored in any of these assays.
Ba/F3 V617F tox: reduce viability of Ba/F3 cells dependent on JAK2V617F; Ba/F3 EpoR-JAK2V617F viability, ATP luminescence; inhibition, % at 5.6 µM; 220,000 tested, 1.1% active; AID 1446;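 active = inhibition above the campaign mean plus 3 SD over all tested compounds, cut at about 24% in these data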;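 note: cytokine-independent growth of Ba/F3 cells driven by EpoR plus mutant JAK2; 0% = DMSO-treated cells and 100% = JAK inhibitor I control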
APP transl inh: APP translation inhibition | SH-SY5Y APP 5'UTR-luciferase reporter, luminescence | inhibition, % at 2 µM | 190,000 tested, 0.82% active | AID 1285;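 active = inhibition above a set limit, derived from the sample mean plus 3 SD, cut at about 45% in these data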
KLF5 inhibitor: inhibitors of KLF5 expression | DLD-1 KLF5 promoter-luciferase reporter, luminescence | inhibition, % at 5 µM | 290,000 tested, 0.23% active;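 active = inhibition above a per-plate limit of that plate's mean compound inhibition plus 3 SD, cut at about 60% in these data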;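 note: 0% = DMSO wells and 100% = LY294002 at 200 µM; higher means less KLF5 promoter-driven luciferase light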
BaF3 tox: reduces parental Ba/F3 cell viability, JAK2V617F counter-screen. CellTiter-Glo ATP luminescence. 220,000 tested, 1.1% active. AID 1486. inhibition, % at 5.6 µM;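 active = inhibition above a per-campaign cutoff, the mean inhibition of all tested compounds plus 3 SD, cut at about 27% in these data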;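 note: 0% = DMSO wells and 100% = JAK Inhibitor I control wells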
IEC-6 cytotox: IEC-6 cytotoxicity, counter-screen for KLF5 inhibitors. 290,000 tested, 0.78% active. inhibition, % at 5 µM. AID 1825. luminescence viability; in the data active = inhibition above about 22%;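 note: 0% = plate median of test compound wells and 100% = cytotoxic reference compound wells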
Numbers without * were called inactive.

Results for CC(C)(C)c1ccc(S(=O)(=O)N2CCC(NC(=O)c3ccco3)CC2)cc1 ?
KLF5 inhibitor: 5; IEC-6 cytotox: 6

Results for COc1ccc(NCc2ccc([N+](=O)[O-])s2)cc1 ?
Ba/F3 V617F tox: -2; APP transl inh: 49*; KLF5 inhibitor: -30; BaF3 tox: 5; IEC-6 cytotox: -7

What do the screens show for `Cc1ccc(-n2c(-c3ccccc3)c[n+]3c2CCc2ccccc2-3)c(C)c1`?
Ba/F3 V617F tox: 100*; APP transl inh: -27; KLF5 inhibitor: 28; BaF3 tox: 81*; IEC-6 cytotox: 27*

What do the screens show for `Cc1ccc(Nc2c(-c3ccccn3)nc3cccc(C)n23)cc1`?
Ba/F3 V617F tox: 3; APP transl inh: 68*; KLF5 inhibitor: 22; BaF3 tox: 5; IEC-6 cytotox: 10

Results for CCc1sc(NS(C)(=O)=O)nc1-c1ccccc1 ?
Ba/F3 V617F tox: -4; APP transl inh: 50*; KLF5 inhibitor: -25; BaF3 tox: 2; IEC-6 cytotox: 0

What do the screens show for `CCOC(=O)C1(CC2CCCCO2)CCN(Cc2ccc(OC)cc2F)CC1` (stereo unspecified)?
Ba/F3 V617F tox: -3; APP transl inh: 1; KLF5 inhibitor: -10; BaF3 tox: 1; IEC-6 cytotox: -3

How did CC[n+]1c(C)n(C)c2cc(S(=O)(=O)N(C)C)ccc21 do in these assays?
Ba/F3 V617F tox: -3; APP transl inh: -15; KLF5 inhibitor: -14; BaF3 tox: 3; IEC-6 cytotox: 2

What do the screens show for `O=C(OCC1OC2C(Oc3nc(=O)ccn32)C1O)c1ccccc1` (stereo unspecified)?
Ba/F3 V617F tox: 0; APP transl inh: -10; KLF5 inhibitor: -4; BaF3 tox: 1; IEC-6 cytotox: 3

Results for OCC1OC(n2nc3ccccc3n2)C(O)C(O)C1O (stereo unspecified) ?
Ba/F3 V617F tox: -1; APP transl inh: 14; KLF5 inhibitor: -12; BaF3 tox: 28*; IEC-6 cytotox: -12

How did CCCCN(C)CCC(=O)Nc1ccc2c(c1)CCC2 do in these assays?
Ba/F3 V617F tox: 0; APP transl inh: -1; KLF5 inhibitor: 0; BaF3 tox: 8; IEC-6 cytotox: -2

Results for CCN(Cc1ccccc1)S(=O)(=O)c1ccc(C(=O)Nc2nnc(C)o2)cc1 ?
KLF5 inhibitor: 42; IEC-6 cytotox: 17

What do the screens show for `CCOC(=O)N1CCN(C(=O)c2cn(CC)c3cc(N4CCN(C)CC4)c(F)cc3c2=O)CC1`?
Ba/F3 V617F tox: -2; APP transl inh: -5; KLF5 inhibitor: -3; BaF3 tox: 79*; IEC-6 cytotox: -1

What do the screens show for `CCn1cc2nc(SCC(=O)Nc3ccc(OC)c(OC)c3)n(Cc3ccc(OC)cc3)c(=O)c2n1`?
KLF5 inhibitor: -1; IEC-6 cytotox: 1

Results for CCCOc1c(OC)cccc1C1CC(=O)Nc2cc3c(cc21)OCO3 (stereo unspecified) ?
Ba/F3 V617F tox: 0; APP transl inh: 9; KLF5 inhibitor: -4; BaF3 tox: 1; IEC-6 cytotox: 0

What do the screens show for `Cc1c(/C=N/Nc2nc3ccccc3[nH]2)c2ccccc2n1C`?
Ba/F3 V617F tox: -1; KLF5 inhibitor: -60; BaF3 tox: -1; IEC-6 cytotox: 18

Results for CC(=O)Nc1ccc(NC(=O)C(=O)c2cn(CC(=O)N3CCCC3)c3ccccc23)cc1 ?
KLF5 inhibitor: -23; IEC-6 cytotox: 0

How did CN1CCN(Cc2nc3ccccc3c(=O)n2Cc2nc(-c3ccc4ccccc4c3)cs2)CC1 do in these assays?
Ba/F3 V617F tox: 102*; APP transl inh: 2; KLF5 inhibitor: -19; BaF3 tox: 10; IEC-6 cytotox: 20

What do the screens show for `COCC(C)N1CCC(n2nccc2NC(=O)CCCc2ccccc2)CC1` (stereo unspecified)?
KLF5 inhibitor: -33; IEC-6 cytotox: 5

Results for O=C(N/N=C/c1ccc2c(c1)OCO2)c1cc(-c2ccncc2)nc2ccccc12 ?
Ba/F3 V617F tox: 1; APP transl inh: 67*; KLF5 inhibitor: -4; BaF3 tox: 5; IEC-6 cytotox: -4

How did O=c1[nH]c(CN2CCN(c3ccc(O)cc3)CC2)nc2scc(-c3ccc(Cl)cc3)c12 do in these assays?
Ba/F3 V617F tox: 4; APP transl inh: 62*; KLF5 inhibitor: -8; BaF3 tox: 9; IEC-6 cytotox: 20

What do the screens show for `COc1ccc(C(=O)NCc2nnc(SCC(=O)Nc3cc(Cl)ccc3OC)o2)cc1`?
KLF5 inhibitor: 4; IEC-6 cytotox: -6

What do the screens show for `CC(=O)Nc1ccc(S(=O)(=O)NCc2ccccn2)cc1`?
Ba/F3 V617F tox: -1; APP transl inh: -12; KLF5 inhibitor: -10; BaF3 tox: -2; IEC-6 cytotox: 4

What do the screens show for `O=C(Oc1c(CN2CCOCC2)cc(Cl)c2cccnc12)c1ccccc1Cl`?
Ba/F3 V617F tox: 1; APP transl inh: 53*; KLF5 inhibitor: 5; BaF3 tox: 7; IEC-6 cytotox: -2

How did Cc1cc(C)c2ccc(N)nc2c1O do in these assays?
Ba/F3 V617F tox: -2; APP transl inh: 66*; KLF5 inhibitor: -20; BaF3 tox: 3; IEC-6 cytotox: 3

Results for CC(C)c1ccc(N(C(=O)c2ccc3c(c2)OCO3)C2C=CS(=O)(=O)C2)cc1 (stereo unspecified) ?
KLF5 inhibitor: 4; IEC-6 cytotox: -9

Results for Cc1ccc2nc(N=C(N)N)nc(C)c2c1 ?
Ba/F3 V617F tox: 50*; APP transl inh: -14; KLF5 inhibitor: -19; BaF3 tox: 42*; IEC-6 cytotox: 4

How did C/C(=N/NC(=O)c1cccs1)c1c(C)[nH]n(-c2nc3ccccc3s2)c1=O do in these assays?
Ba/F3 V617F tox: 48*; APP transl inh: -87; KLF5 inhibitor: -80; BaF3 tox: 49*; IEC-6 cytotox: 42*

How did Cc1oc2c(CN3CCC(C)CC3)c(O)ccc2c(=O)c1-c1ccccc1 do in these assays?
KLF5 inhibitor: 0; IEC-6 cytotox: -2

Results for Cc1cccc(NC(=S)N=Nc2c(O)[nH]c3ccccc23)c1 ?
Ba/F3 V617F tox: -2; APP transl inh: 45*; KLF5 inhibitor: -12; BaF3 tox: 4; IEC-6 cytotox: 38*

How did CC1=NN(c2nc(-c3ccc(C)cc3)cs2)C(=O)C1N=Nc1ccccc1O (stereo unspecified) do in these assays?
Ba/F3 V617F tox: -2; APP transl inh: 52*; KLF5 inhibitor: -14; BaF3 tox: 8; IEC-6 cytotox: 0

How did CCc1c(C)c(C#N)c2nc3ccccc3n2c1-n1nc(C)cc1C do in these assays?
Ba/F3 V617F tox: -2; APP transl inh: -20; KLF5 inhibitor: 4; BaF3 tox: 0; IEC-6 cytotox: 1

What do the screens show for `CC1(C)Cc2c(c(-c3ccccc3)nc(N3CCOCC3)c2C(N)=O)CO1`?
Ba/F3 V617F tox: -4; APP transl inh: 66*; KLF5 inhibitor: -8; BaF3 tox: 0; IEC-6 cytotox: -2

How did CCOC(=O)c1c(C)[nH]c(C(=O)N/N=C/c2ccc(Br)cc2)c1C do in these assays?
Ba/F3 V617F tox: 73*; APP transl inh: 95*; KLF5 inhibitor: 72*; BaF3 tox: 78*; IEC-6 cytotox: 85*

Results for Cc1nc2c(-c3ccc(Cl)cc3)c(C)[nH]n2c(=O)c1Cc1ccccc1 ?
Ba/F3 V617F tox: 31*; APP transl inh: 42; KLF5 inhibitor: 35; BaF3 tox: 41*; IEC-6 cytotox: 14

Results for COCCn1c(N)c(Sc2ccc(Cl)cc2)c(=O)[nH]c1=O ?
KLF5 inhibitor: 7; IEC-6 cytotox: 0
